Screening data as filed in PubChem.
The sample as a whole holds a higher share of hits than the screen did.
Cycloheximide cs: counter-screen for Shiga toxin inhibitors: cycloheximide protein synthesis inhibition; cell reporter, cycloheximide protein synthesis inhibition counterscreen; max response, %; hit rate 12% among 300,000; in the data active means max response mostly above about 13%, no sharp cut-off; inactive means mostly below about 14%; further: read at 38.3 µM for the half of the compounds with a filed dose; 0% is about no effect
NS1 function inh: blocks influenza NS1 protein function. Potency, µM (doses to about 46.1 µM), without a hit: at the top dose activity, positive = more growth. AID 2326. hit rate 0.4% among 270,000; calls by dose curve; further: potency means the concentration at half of the fitted maximal effect; actives are rising curves; nearly all actives have a fitted effect of over 50% in size
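S. cerevisiae expressing influenza A NS1, grown in glucose, washed, then diluted 1:100 into pH 6.0 -URA galactose medium with 23 nl compound. Growth recovery read as OD600; NS1-free strain serves as control.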
AmpC inh no detg: inhibitors of E. coli AmpC beta-lactamase without detergent; P00811; hit rate 0.52% among 330,000; Potency, µM (series often up to 57.1 µM), inactives show top-dose activity change, negative = inhibition, actives largely listed as inhibitors; AmpC nitrocefin hydrolysis, absorbance 480 nm, 0.0001% Triton; AID 485341;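 further: potency means the concentration at half of the fitted maximal effect; plate controls were no compound for no effect and no enzyme for full effect; nearly all actives have a fitted effect of over 20% in size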
Target sequence (P00811 whole entry, looked up): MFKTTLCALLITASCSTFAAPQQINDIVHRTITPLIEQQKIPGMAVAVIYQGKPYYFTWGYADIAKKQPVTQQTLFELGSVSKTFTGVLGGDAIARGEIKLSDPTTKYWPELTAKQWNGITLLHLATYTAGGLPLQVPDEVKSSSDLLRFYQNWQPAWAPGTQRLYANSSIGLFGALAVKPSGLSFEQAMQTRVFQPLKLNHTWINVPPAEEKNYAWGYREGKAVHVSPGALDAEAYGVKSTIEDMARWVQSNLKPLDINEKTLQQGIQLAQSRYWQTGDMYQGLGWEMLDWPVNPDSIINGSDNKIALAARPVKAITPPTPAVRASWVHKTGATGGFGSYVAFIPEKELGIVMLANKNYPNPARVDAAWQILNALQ
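20 mM phosphate pH 7.0 + 0.01% (detergent screen) or 0.0001% Triton X-100; 5.3 nM AmpC reagent; cpd preinc 15 min RT; nitrocefin (800 uM stock) to start; A480 q20 s × 4 min; Activity was normalised to no-enzyme and no-compound control wells.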
AmpC inh detg: AmpC beta-lactamase inhibition with detergent present; Potency, µM (highest dose often 114 µM), for the others: top-dose activity change, negative = inhibition, hits mostly inhibitors; AmpC hydrolysis of nitrocefin, absorbance 480 nm, 0.01% Triton; AID 485294; hit rate 0.041% among 370,000;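 further: potency means the concentration at half of the fitted maximal effect; 0% = no-compound wells and -100% = no-enzyme wells; nearly all actives have a fitted effect of over 25% in size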
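20 mM phosphate pH 7.0 + 0.01% (detergent screen) or 0.0001% Triton X-100; 5.3 nM AmpC reagent; cpd preinc 15 min RT; nitrocefin (800 uM stock) to start; A480 q20 s × 4 min; Activity was normalised to no-enzyme and no-compound control wells.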
Shiga inhibitor: inhibitors of Shiga toxin in Vero cells; Vero cells, Shiga toxin protein synthesis inhibition reporter; inhibition, % at 38.7 µM; hit rate 9.2% among 290,000; in the data active means inhibition mostly above about 28%, no sharp cut-off; inactive means mostly below about 43%; further: 0% is about no effect
NS1 inh valid: validation of influenza NS1 protein function inhibitors. 1,400 tested, under 10 active. shares compounds with NS1 function inh. activity change, negative = inhibition, % at 32.9 µM. influenza NS1 function cell assay, 15-point titration. AID 492980; calls by dose curve; further: 0% is about no effect
Flu PR8 replic: influenza virus titer reduction, NS1 project. MDCK infected influenza A/PR/8/34, virus titer TCID50; stronger effect = lower value. AID 504647. shares compounds with NS1 function inh. virus titer (log TCID50), log10 TCID50 at 5 µM. hit rate 30% among 95; call rule not given here
An asterisk follows results filed as active; ? = inconclusive; . = no result given. Unless noted, the call rests on the fitted dose curve; in most records, active means well fitted curve in the direction sought with a large enough effect; inconclusive means small, poorly fitted or top-dose-only effect, or another doubt; inactive means no such curve, though single readings can be large; an effect the other way counts as inactive or inconclusive.

SMILES	Cycloheximide cs	NS1 function inh	AmpC inh no detg	AmpC inh detg	Shiga inhibitor	NS1 inh valid	others
CCN1CCN(C(=O)c2ccc(COc3ccc(Cl)cc3)o2)CC1	-4	3%	92%	-3%	-7	.
O=C(CCCC(=O)N1CCN(c2ccccc2F)CC1)N1CCN(c2ccccc2F)CC1	4	1%	21%	-10%	-15	.
Cc1ccc(-c2cc(C(=O)Nc3sc4c(c3C(=O)NCc3ccco3)CCC4)[nH]n2)c(O)c1	5	?	-15%	6%	17	3
O=C(Cn1cnc([N+](=O)[O-])n1)NCc1ccccc1	-4	3.5µM*	-8%	-1%	-7	3
COc1ccc2c(c1)c1c(c(=O)n(Cc3ccccc3)c(=O)n1CC(=O)NCc1ccc(C)cc1)n2C	.	.	.	10%	.	.
CN1CCc2c(sc(NC(=O)C3CCCN3S(=O)(=O)c3ccc(Cl)s3)c2C(N)=O)C1 (stereo unspecified)	.	.	39%	?	.	.
Cc1ccc(C2(C)NC(=O)N(CC(=O)NCCC3=CCCCC3)C2=O)cc1 (stereo unspecified)	10	11µM*	14%	3%	-2	14
COc1ccc2c(c1)C(c1ccccc1)=NNC(c1ccco1)=N2	20	?	0%	-9%	33	-15
O=C(c1cc2ccccc2o1)N1CCN(S(=O)(=O)c2cccs2)CC1	-1	10µM*	-5%	1%	-4	14
Cc1ccc(NC(=O)CCC(=O)N/N=C/c2coc3ccccc3c2=O)cc1	10	5.6µM*	-9%	-6%	-2	-18
Cn1c(SCC(=O)c2ccc3c(c2)Cc2ccccc2-3)nnc1-c1cccc(N)c1	20*	?	115%	4%	14	34
Fc1ccc(CSc2nc3ccccc3[nH]2)c2ccccc12	11	-49%	-43%	?	18	.
CCn1ccnc1CNC(=O)c1cc(COc2ccc(F)cc2F)on1	5	2%	-8%	-8%	23	.
Cc1cccnc1N(C(=O)Nc1ccccc1)C1=NCC(C)(C)S1	7	-34%	-4%	-10%	90	.
CC(C)OCCCNC(=O)c1c(N)n(/N=C/c2ccccn2)c2nc3ccccc3nc12	-2	8.9µM*	-6%	-19%	13	8
Cc1ccc(C)c(N2CCN(C(=O)c3cc4cc5ccc(C)cc5nc4o3)CC2)c1	.	.	.	1%	.	.
C#CCn1c(=NC(=O)CN2C(=O)CCC2=O)sc2cc(S(N)(=O)=O)ccc21	27	-1%	-16%	-9%	-6	.
O=C(C[n+]1cccc(C(=O)Nc2ccccc2)c1)c1ccc([N+](=O)[O-])cc1	7	2.5µM*	-26%	-13%	-2	28	Flu PR8 replic=7.7
COc1ccc(/C=N/NC(N)=S)cc1OC(=O)c1cccc2ccccc12	23*	2.2µM*	-38%	0%	56*	?
CCNC(=O)c1ccccc1NC(=O)C1CC(=O)N(C(C)C)C1 (stereo unspecified)	2	?	-10%	11%	-6	.
COc1ccc2cc3cc(C(=O)N4CCN(c5ccccc5F)CC4)oc3nc2c1	.	.	.	-2%	.	.
O=C(c1cc2ccccc2o1)N1CCOCC1	.	.	-13%	0%	.	.
Cc1cc(N2CCOCC2)nc2ccc(NC(=O)CCC(=O)N3CCC(C)CC3)cc12	8	5.6µM*	0%	9%	103	?
O=C(c1ccc(S(=O)(=O)N2CCCC2)cc1)N1CCCCC1	.	.	-6%	-8%	.	.
CN(C)S(=O)(=O)c1cccc(NC(=O)c2ccccc2OCc2ccc(F)cc2)c1	-2	-9%	-30%	-1%	7	.
